High-throughput results from PubChem.
This is a sample that favours compounds with a hit; in the whole collection about 2% have one here.
TexasRed fluor – Total Fluorescence Counterscreen for Inhibitors of the Interaction of Thyroid Hormone Receptor and Steroid Receptor Coregulator 2; AID 1479, 2009; Potency, µM (highest dose often 106 µM), without a hit: at the highest dose fluorescence change, negative = quenching; TRb/SRC2 Texas Red total fluorescence interference; hit rate 0.29% among 280,000; active means well fitted curve in either direction with a large enough effect; inconclusive means small, poorly fitted or top-dose-only effect; further: potency means the concentration at half of the fitted maximal effect; on the % scale 0 is the no-effect control and ±100 the full control effect
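Human TRβ ligand-binding domain (0.6 uM) and Texas Red SRC2 peptide (20 nM) in Tris buffer with 1 uM T3 and 5% DMSO were incubated with pinned compound for 5 hr at ambient temperature. Total fluorescence was computed as S + 2P (555/632 nm).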
HTT ATP protect – qHTS Multiplex Assay to Identify Dual Action Probes in a Cell Model of Huntington: Cytoprotection (ATP); PC12 HTT-Q103 induced, cytoprotection, ATP luminescence, 40 h; Potency, µM (titrated, usually from 56.4 µM), inactives show cytoprotection (ATP increase), actives largely listed as activators; hit rate 0.14% among 230,000; further: potency means the concentration at half of the fitted maximal effect; % of control where 0% means no effect; nearly all actives have a fitted effect of over 45% in size
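PC12 cells with ecdysone-inducible HTT exon 1 Q103-GFP, induced with 100 nM tebufenozide and co-treated with library compounds in a dose series (1536-well, 1500 cells/well). Cytoprotection read as ATP content by ATPlite luminescence.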
HTT aggregate – qHTS Multiplex Assay to Identify Dual Action Probes in a Cell Model of Huntington: Aggregate Formation (GFP); PC12 HttQ103-GFP aggregates, Acumen cytometry, 40 h; Potency, µM (series often up to 46.1 µM), for the others: top-dose activity change, negative = inhibition, actives largely listed as inhibitors; hit rate 1.1% among 220,000; AID 1688, 2009; further: potency means the concentration at half of the fitted maximal effect; on the % scale 0 is the no-effect control and ±100 the full control effect; nearly all actives have a fitted effect of over 60% in size
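Read-out: GFP aggregate count by laser scanning cytometer (488 nm excitation, 500-530 nm emission, 1–25 µm objects >6 SD above background). Cells: PC12, inducible HTTex1-Q103-GFP, 100 nM tebufenozide; compounds titrated.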
FBPA coupling cs – qHTS Assay for Inhibitors of Fructose-1,6-bisphosphate Aldolase from Giardia Lamblia: Coupling assay counterscreen; AID 2472, 2010; activity change, negative = inhibition, % at 58.2 µM, hits read low; hit rate 0.67% among 290,000; coupling enzyme system counterscreen, AmpLite Red fluorescence; in the data active means activity change below about -30%; further: on the % scale 0 is the no-effect control and ±100 the full control effect
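First, compound is pin-transferred into glyceraldehyde-3-phosphate coupling-enzyme reagent at 57.5 uM final and held 10 min at RT. Next, substrate, coupling system and AmpLite Red are added. After 20 min RT, fluorescence (525/598 nm) is read.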
TRb-SRC2 inh – qHTS for Inhibitors of the Interaction of Thyroid Hormone Receptor and Steroid Receptor Coregulator 2; Thyroid hormone receptor beta (Homo sapiens), P10828; TRbeta-SRC2 peptide binding, fluorescence polarization; receptor liganded with 1 µM T3; Potency, µM (top dose mostly 106 µM), for the others: at the highest dose activity change, negative = inhibition, hits mostly inhibitors; hit rate 0.065% among 280,000; AID 1469, 2008;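 further: potency means the concentration at half of the fitted maximal effect; plate controls were bound peptide for no effect and peptide without receptor for full effect; nearly all actives have a fitted effect of over 50% in size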
Target sequence (P10828 whole entry, looked up): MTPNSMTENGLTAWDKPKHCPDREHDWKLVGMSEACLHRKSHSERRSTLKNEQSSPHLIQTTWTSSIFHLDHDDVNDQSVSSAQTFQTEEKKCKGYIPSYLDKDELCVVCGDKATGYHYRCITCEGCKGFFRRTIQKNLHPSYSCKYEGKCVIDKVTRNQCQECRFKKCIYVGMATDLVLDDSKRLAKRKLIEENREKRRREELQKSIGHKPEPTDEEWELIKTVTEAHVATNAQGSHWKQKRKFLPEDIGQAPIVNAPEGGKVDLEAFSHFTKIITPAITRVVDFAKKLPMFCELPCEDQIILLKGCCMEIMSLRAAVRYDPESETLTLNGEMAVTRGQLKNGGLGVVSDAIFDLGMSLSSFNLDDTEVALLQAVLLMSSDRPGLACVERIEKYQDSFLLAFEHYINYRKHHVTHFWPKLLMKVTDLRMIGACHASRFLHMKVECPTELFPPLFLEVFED
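Fluorescence polarization of 20 nM Texas Red SRC2 peptide with 0.6 uM human TRb ligand-binding domain, in Tris buffer with 1uM T3 and 5% DMSO. Incubated 5 hr ambient; normalized to unbound and bound controls.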
JMJD2E inh – qHTS Assay for Inhibitors of Human Jumonji Domain Containing 2E (JMJD2E). Lysine-specific demethylase 4E (Homo sapiens), B2RXH2. AID 2147, 2009. Potency, µM (series often up to 57.1 µM), for inactives: top-dose activity change, negative = inhibition, actives largely listed as inhibitors. JMJD2E catalytic domain, FDH-coupled NADH fluorescence (FDH is formaldehyde dehydrogenase). hit rate 1.6% among 230,000; active means well fitted inhibition curve with a large enough effect, not every such curve was filed as active; inconclusive means small, poorly fitted or top-dose-only effect, or another doubt; inactive means no such curve, though single readings can be large or run the other way;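 further: potency means the concentration at half of the fitted maximal effect; 0% = wells with enzyme and -100% = buffer wells without enzyme; nearly all actives have a fitted effect of over 50% in size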
An asterisk follows results filed as active; [ ] = remark or other dose. Unless noted, the call rests on the fitted dose curve; in most records, active means well fitted curve in the direction sought with a large enough effect; inconclusive means small, poorly fitted or top-dose-only effect, or another doubt; inactive means no such curve, though single readings can be large; an effect the other way counts as inactive or inconclusive.

What do the screens show for `COc1ccc(N2CCN(CCNC(=O)Nc3ccc(C)c(Cl)c3)CC2)cc1`?
FBPA coupling cs: -0.4

What do the screens show for `Cc1cc2cc(CNC(=O)Nc3cccc(Cl)c3)ccc2n1C`?
TexasRed fluor: 44.7µM*[fluorescent]; HTT ATP protect: 3.1%[10 µM]; HTT aggregate: -14.3%; FBPA coupling cs: -3.5; TRb-SRC2 inh: 44.7µM*; JMJD2E inh: inconclusive

What do the screens show for `COc1cc2c(cc1OC)C(c1ccc(-c3ccc(Cl)c(Cl)c3)o1)=NCC2`?
TexasRed fluor: 1.2%; HTT ATP protect: 8.2%[10 µM]; HTT aggregate: 8.91µM*; FBPA coupling cs: 0.1; TRb-SRC2 inh: 4.4%; JMJD2E inh: -15.4%

Results for CC(/C=N/n1c(-c2ccc(Cl)cc2)n[nH]c1=S)=C\c1ccco1 ?
TexasRed fluor: 0.6%; HTT ATP protect: 3.3%[10 µM]; HTT aggregate: 2.5%[9.22 µM]; FBPA coupling cs: 0.5; TRb-SRC2 inh: 0.6%; JMJD2E inh: -4.3%

How did CCCCc1nn2c(=O)cc(COC(=O)c3ccccc3C)nc2s1 do in these assays?
TexasRed fluor: -5.7%; TRb-SRC2 inh: -10.7%

How did C=CCN1CCc2cc(O)c(O)cc2[C@H](c2ccccc2)C1 do in these assays?
TexasRed fluor: -1.1%; HTT ATP protect: 7.4%; FBPA coupling cs: -3.0; TRb-SRC2 inh: -0.4%; JMJD2E inh: 25.1µM*

Results for Cc1cc2c(NC(=O)Nc3ccccc3)cccc2nn1 ?
TexasRed fluor: 21.4%; HTT ATP protect: -5.8%[10 µM]; HTT aggregate: 24.1%[9.22 µM]; FBPA coupling cs: -41.7*; TRb-SRC2 inh: inconclusive; JMJD2E inh: inconclusive

What do the screens show for `Cc1cc(C)cc(NC(=S)Nc2cccc3cnccc23)c1`?
TexasRed fluor: 0.2%; HTT ATP protect: -13.3%[10 µM]; HTT aggregate: 1.0%; FBPA coupling cs: -36.1*; TRb-SRC2 inh: -1.8%; JMJD2E inh: 20µM*

What do the screens show for `Cn1cc(S(=O)(=O)N2CCCCC2)cc1C(=O)Nc1cccc(C#N)c1`?
TexasRed fluor: 3.8%; TRb-SRC2 inh: -11.3%

How did Cc1ccc(C(=O)Nc2ccc3ncccc3c2)cc1 do in these assays?
FBPA coupling cs: -3.3

What do the screens show for `COc1ccc(NC(=O)NCCN2CCN(c3cccc(Cl)c3)CC2)cc1`?
TexasRed fluor: 1.4%; HTT ATP protect: -7.9%[10 µM]; HTT aggregate: 12.9%; FBPA coupling cs: -32.0*; TRb-SRC2 inh: -9.7%; JMJD2E inh: 5.4%

How did Cc1cc(C)cc(N=Cc2ccc([N+](=O)[O-])s2)c1 do in these assays?
TexasRed fluor: 0.0%; HTT aggregate: -6.5%; FBPA coupling cs: -21.5; TRb-SRC2 inh: 1.4%; JMJD2E inh: inconclusive

How did CCCN(Cc1cc2ccc(C)cc2[nH]c1=O)C(=O)c1ccccn1 do in these assays?
TexasRed fluor: 1.8%; HTT ATP protect: 6.9%[0.074 µM]; HTT aggregate: -6.3%; FBPA coupling cs: -31.6*; TRb-SRC2 inh: 1.9%; JMJD2E inh: inconclusive

Results for CCCCN(CCCC)S(=O)(=O)c1ccc(NC(=O)c2cccs2)cc1 ?
TexasRed fluor: 1.0%; HTT ATP protect: 9.3%[10 µM]; HTT aggregate: 12.6µM*; FBPA coupling cs: -0.8; TRb-SRC2 inh: 8.0%; JMJD2E inh: -13.1%

Results for COc1ccc([C@]23Cc4cc(OC)c(OC)cc4C(O2)c2c(c4ccccc4oc2=O)O3)cc1 ?
FBPA coupling cs: 0.3
